# Unmarked numbers belong to inactive results. No stated cut-off is given here; in the data, active means inhibition above about 30%; inactive means the rest.
# Test: growth suppression of yeast trafficking mutant, preliminary HTS, modulators of trafficking downstream of Golgi apparatus project, 1536-format plate, OD 615 nm (AID 637)
# Conditions: yeast transport mutant growth, absorbance 615 nm, 18 h; stronger effect = higher value
row,Compound,inhibition
1,CCOc1ccc2nc(SCC(=O)Nc3ncccn3)[nH]c2c1,3.45%
2,O=C(NCc1ccccn1)c1cc(-n2cnnc2)ccc1Cl,2.79%
3,OCC(O)CN1CCN(c2ccccc2)CC1 (stereo not given),3.83%
4,CCCc1cc(=O)[nH]c(Nc2ccc(OC)c(Cl)c2)n1,4.43%
5,O=C(O)c1ccc(CSc2ncn[nH]2)cc1,0.55%
6,O=C(NCc1ccc2c(c1)OCO2)C1CCC(CNS(=O)(=O)c2ccccc2)CC1 (stereo not given),1.15%
7,NC(CO)C(=O)NNCc1ccc(O)c(O)c1O (stereo not given),-2.67%
8,CCCCCc1nnc(NC(=O)Cc2cccs2)s1,3.64%
9,O=C(NCCN1CCOCC1)c1ccc(CS(=O)(=O)Cc2ccccc2F)o1,1.64%
10,CC1(C2(O)CC(c3ccccc3)ON2)CCCCC1 (stereo not given),-2.36%
11,CCOC(=O)N1CCC(n2c(=S)[nH]c3cc(OC)c(OC)cc3c2=O)CC1,-1.27%
12,O=S(=O)(NCc1cn2ccccc2n1)c1cc(F)ccc1F,-6.36%
13,O=C(CCNNC(=O)c1ccncc1)NCc1ccccc1,-2.67%
14,CC(OC(=O)c1ccco1)C(=O)NCc1cccs1 (stereo not given),-4.55%
15,C(=N/n1c2ccccc2c2ccccc21)/c1ccco1,0.49%
16,CCCCC[C@H](O)/C=C/C1=C(CCCCCCC(=O)O)C(=O)CC1,-1.17%
17,CCOC(=O)C1CCN(C(=O)COc2ccc(S(=O)(=O)NC(C)C)cc2Cl)CC1,24.5%
18,Nn1c(SCC(=O)NC2CCCCC2)nnc1-c1ccc(Cl)cc1,3.71%
19,Cc1nnc(C)c2c(C)n(Cc3ccc4c(c3)OCO4)c(C)c12,24.5%
20,CCOC(=O)c1cc(-c2ccccc2)sc1N,-2%

row,Compound,inhibition
1,O=C(Nc1nc(-c2cccs2)cs1)c1cccc(S(=O)(=O)N2CCCCC2)c1,1.64%
2,c1cc2c(cc1Cn1cnnn1)OCO2,4.26%
3,Cc1cc(C)cc(NC(=O)CN(C)S(=O)(=O)c2cnc[nH]2)c1,-6.36%
4,CC(=O)[C@@]1(O)CC[C@H]2[C@@H]3C[C@H](C)C4=CC(=O)C=C[C@]4(C)[C@@]3(F)[C@@H](O)C[C@@]21C,7.83%
5,O=S(=O)(Nn1cnnc1)c1ccccc1Cl,7.09%
6,CNC(=O)NCCN1CCCC1=O,-3.09%
7,CC(=O)c1ccccc1NS(=O)(=O)c1c(C)nn(-c2ccccc2)c1C,-4.55%
8,Cc1onc(-c2c(F)cccc2Cl)c1C(=O)Nc1nc2c(s1)CCCC2,-1.09%
9,Cc1nc2ccc(S(=O)(=O)NCC(=O)N3CCCCC3)cc2s1,0.16%
10,CCN1CCN(C(=O)N[C@@H](C(=O)N[C@@H]2C(=O)N3[C@@H]2SC(C)(C)[C@@H]3C(=O)O)c2ccccc2)C(=O)C1=O,6.33%
11,COc1ccc2cnn(-c3ccccc3C)c(=O)c2c1OC,0.55%
12,Cc1ccc(S(=O)(=O)N2CCN(C(=O)CSc3nc4ccccc4c(=O)[nH]3)CC2)c(C)c1,-3.64%
13,C=CCN1C(=O)CS/C1=N/c1nccs1,-1.13%
14,CCCC(=O)Nc1ccc(C(=O)O)cc1NC(=O)CCC,1.45%
15,CCCC(=O)Nc1cnc(NC(=O)c2cccc(F)c2)cc1C,2.95%
16,Cc1cc(C)n2nc(SCC(=O)N(C)Cc3ccccc3)nc2n1,1.82%
17,CCc1[nH]nc2c1C1(CCN(C(=O)OCc3ccccc3)CC1)C(C#N)=C(N)O2,2.1%
18,CCOc1ccc(N2CC(C(=O)NCCc3ccc(OC)c(OC)c3)CC2=O)cc1 (stereo not given),2.26%
19,O=C(COC(=O)CCC1CCCC1)Nc1ccc(Cl)cn1,-1.45%
20,c1ccc(-c2oc3ncnc(NCCN4CCOCC4)c3c2-c2ccccc2)cc1,-4.1%
